ChEMBL document CHEMBL3988442, “University of Dundee, Small-Polar-MMV Screening Library” (2021)
Screen size: about 67,000 compounds; about 300 (0.45%) showed an effect of 50% or more. The list comes from a sample in which strong results are over-represented; it also holds similar structures and randomly drawn compounds.

target: Polyketide synthase Pks13 (Mycobacterium tuberculosis (strain ATCC 25618 / H37Rv)) (UniProt I6X8D2); test: Mycobacterium tuberculosis Polyketide synthase 13 Thioesterase (PKS13); assay type: functional; parameters: scale not given: in the data most compounds retested in dose-response had high values; conditions: 30 µM
Sequence (I6X8D2 whole entry): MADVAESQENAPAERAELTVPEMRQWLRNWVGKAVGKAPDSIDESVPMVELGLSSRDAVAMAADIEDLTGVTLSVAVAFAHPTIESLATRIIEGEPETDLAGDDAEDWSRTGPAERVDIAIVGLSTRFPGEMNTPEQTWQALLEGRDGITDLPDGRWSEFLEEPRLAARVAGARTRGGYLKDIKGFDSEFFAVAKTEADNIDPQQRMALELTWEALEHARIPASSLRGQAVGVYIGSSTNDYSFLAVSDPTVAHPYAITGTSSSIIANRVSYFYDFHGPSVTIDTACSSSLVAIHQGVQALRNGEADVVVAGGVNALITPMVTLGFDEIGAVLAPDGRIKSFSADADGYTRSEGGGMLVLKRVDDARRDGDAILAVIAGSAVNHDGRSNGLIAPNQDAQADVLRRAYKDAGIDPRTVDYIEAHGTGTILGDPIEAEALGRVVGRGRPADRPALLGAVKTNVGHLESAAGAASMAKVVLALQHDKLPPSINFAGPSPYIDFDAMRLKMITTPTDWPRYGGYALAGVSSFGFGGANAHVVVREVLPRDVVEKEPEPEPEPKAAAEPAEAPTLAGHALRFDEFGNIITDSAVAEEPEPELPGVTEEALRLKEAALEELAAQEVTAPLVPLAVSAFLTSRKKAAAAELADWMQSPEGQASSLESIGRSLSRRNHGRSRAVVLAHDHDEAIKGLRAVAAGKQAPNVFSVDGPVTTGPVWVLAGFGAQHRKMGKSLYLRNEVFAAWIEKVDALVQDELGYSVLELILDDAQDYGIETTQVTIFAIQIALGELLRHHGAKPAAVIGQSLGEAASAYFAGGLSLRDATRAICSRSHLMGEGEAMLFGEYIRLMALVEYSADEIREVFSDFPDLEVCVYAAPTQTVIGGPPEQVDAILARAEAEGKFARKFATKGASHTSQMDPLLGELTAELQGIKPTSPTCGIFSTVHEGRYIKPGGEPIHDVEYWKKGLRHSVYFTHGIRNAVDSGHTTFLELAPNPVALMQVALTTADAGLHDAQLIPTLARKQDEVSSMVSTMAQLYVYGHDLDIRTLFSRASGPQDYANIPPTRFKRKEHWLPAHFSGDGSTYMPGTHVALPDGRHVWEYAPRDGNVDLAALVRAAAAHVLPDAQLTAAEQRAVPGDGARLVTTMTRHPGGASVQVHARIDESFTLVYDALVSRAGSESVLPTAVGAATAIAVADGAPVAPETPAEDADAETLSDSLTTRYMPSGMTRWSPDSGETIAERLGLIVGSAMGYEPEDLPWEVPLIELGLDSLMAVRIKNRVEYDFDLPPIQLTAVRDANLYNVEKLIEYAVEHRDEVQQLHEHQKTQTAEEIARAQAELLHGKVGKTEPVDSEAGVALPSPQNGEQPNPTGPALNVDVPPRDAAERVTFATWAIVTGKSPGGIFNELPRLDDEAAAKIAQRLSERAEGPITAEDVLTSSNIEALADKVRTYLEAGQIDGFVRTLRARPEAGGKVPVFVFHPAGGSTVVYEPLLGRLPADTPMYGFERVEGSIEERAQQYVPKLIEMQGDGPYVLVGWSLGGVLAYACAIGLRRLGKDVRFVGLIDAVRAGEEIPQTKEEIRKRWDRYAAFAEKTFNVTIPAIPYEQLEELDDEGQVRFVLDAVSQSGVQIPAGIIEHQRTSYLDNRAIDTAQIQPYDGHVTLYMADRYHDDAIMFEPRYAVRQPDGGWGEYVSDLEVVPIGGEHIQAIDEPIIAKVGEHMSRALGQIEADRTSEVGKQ

Compound	Percent Effect [%]
COc1ccc(C2CCCN2C(=O)c2cc3c([nH]c2=O)CCC3)cc1 (stereo not given)	57.9
O=C(O)[C@]12CCCN(Cc3ccncc3)[C@@H]1CCN(c1cnccn1)C2	-7.13
C/C(NC(=O)c1ccccn1)=C1\C(=O)C[C@@H]2[C@H]1C2(C)C	37.5
Cc1noc(C)c1CN1CC[C@H]2C[C@H](c3ccncn3)O[C@@H]2C1	-14.6
Cc1cnc(N2CCCC(O)C2)nc1-c1ccnn1C (stereo not given)	5.81
Cc1cc(C)nc(N2CC[C@@]3(O)CCN(S(=O)(=O)N(C)C)C[C@H]3C2)n1	-22.2
CSCC[C@@H]1CN2CCC[C@H]2CN1Cc1coc2ccc(Cl)cc2c1=O	-2.59
Cc1cnc(N2CCN(C)CC2)nc1-c1ccnn1C	4.24
O=C(c1ccncc1)N1C[C@@H]2CC[C@H](C1)N(S(=O)(=O)c1cccnc1)C2	-25.8
CCN(Cc1ccccc1)C(=O)c1cc(C2CCCN2C)ccn1 (stereo not given)	-15.7
C/C(NC(=O)c1ccco1)=C1/C(=O)C[C@@H]2[C@H]1C2(C)C	0.624
Cc1ncc(CN)c(-c2cn(C)c3ccccc23)n1	140
COc1cccc(N2CCN(C(=O)C(O)c3cccc(Cl)c3)CC2=O)c1 (stereo not given)	-13.9
CC(C)(C)c1cc(NC(=O)CN2CCC(N3CCNC3=O)CC2)on1	80.9
CN(Cc1ccc(N2CCOCC2)cc1)Cc1noc(C(C)(C)C)n1	21.8
Cc1cc(C)n(-c2nc(C(=O)NCCN3CCC(C)CC3)cs2)n1	51.2
Cc1noc(C)c1CN1C(=O)[C@H]2CC[C@@H]1CN(Cc1cscn1)C2	7.07
O=C([C@H]1COC[C@H]2CN(C3CCCC3)C[C@H]21)N1CCCCO1	-0.965
O=C(Nc1nc2c(s1)CN(S(=O)(=O)C1CC1)CC2)c1c(F)cccc1F	-2.3
OCC1(CCOc2ccccc2)CCCN(c2ccc(Cl)cn2)C1 (stereo not given)	56.5
Cn1cc(C2CCCN2C(=O)Cn2c(=O)oc3ccccc32)cn1 (stereo not given)	-24.9
CSc1ccc2cc(CN(C)CCc3cn[nH]c3)c(=O)[nH]c2c1	-13.1

Compound	Percent Effect [%]
Cc1ccc(S(=O)(=O)n2ccn(C(=O)CC(C)C)c2=O)cc1	10.8
CCOc1cc(C(=O)n2cc(C)cn2)cc(OCC)c1OCC	53.3
COc1cc(N2C[C@H]3CCC[C@@H](CN(C)C4CC4)[C@H]3C2)ncn1	-5.89
CC[C@H](C)[C@H](N)C(=O)Nc1nc(-c2cnc(N(C)CCO)nc2)cs1	27.2
CCCOC(C)Cn1ccc2[nH]c(=O)c(C#N)cc2c1=O (stereo not given)	89.3
COc1cc2nc(NCc3ccc(C)nc3)nc(N)c2cc1OC	-17.5
CC(=O)N1C[C@@H](F)[C@@H](OCc2nc3ccc(C#N)cc3[nH]2)C1	-28.7
O=C(c1ncccn1)N1C[C@@H]2COC[C@]2(COCc2cccnc2)C1	-13.2
Cc1ccc(N2CC[C@H]3C[C@H](C(=O)NCc4ccco4)O[C@@H]3C2)cc1	-20.4
Cc1noc([C@H]2C[C@H]3CN(C(=O)Cc4ccsc4)CC[C@H]3O2)n1	-10.9
CN(C)C[C@H]1OC[C@@H]2CCN(C(=O)NCc3cccc(F)c3)C[C@@H]21	-18.3
Cc1ccoc1C(=O)N1C[C@@H]2COC[C@]2(CNS(C)(=O)=O)C1	-15.4
CC(C)C(C)N1Cc2cccc(NCC(=O)N(C)C)c2C1 (stereo not given)	-6.55
Cc1cccn2c(=O)cc(CSCC(=O)Nc3nnc(C(C)C)s3)nc12	98.2
CS(=O)(=O)CC(=O)N1C[C@H]2CCC[C@@]2(COCc2ccncc2)C1	-8.5
O=C(CCn1cncn1)N1C[C@H]2CC[C@@H]1CN(Cc1ccncc1)C2	0.614
CCc1n[nH]c(C2CN(C(=O)Cn3ccccc3=O)CCO2)n1 (stereo not given)	-11.9
c1cncc(COC[C@H]2CC[C@H]3[C@H](CCN3Cc3cccs3)O2)c1	-37.9
O=C1CC(c2ccccc2)c2sc(C(=O)O)c(-c3ccccc3)c2N1 (stereo not given)	-32
CC(C)(C)C(=O)N1CCCN(c2ncnc3nc(N)ccc23)CC1	18.3
CC1CCN(S(=O)(=O)c2cccn(CC(=O)NC(C)(C)C)c2=O)CC1	-9.8
CNc1cncc(C2CCCN2c2cc(C)ncn2)n1 (stereo not given)	55

Compound	Percent Effect [%]
CC(C)N1CCO[C@H]2CN(C(=O)c3ccsc3)C[C@H]21	-16
Cn1cc(CN2CCO[C@@H]3CN(C4CCCC4)C[C@@H]3C2)cn1	-3.52
NC(=O)CCSc1n[nH]c(-c2ccc3c(c2)CCC3)n1	-2.85
COc1cccc(N2CCN(CC(O)c3ccc(C)cc3)CC2)c1 (stereo not given)	-26.6
Cc1nc(COC[C@@H]2CC[C@H]3[C@H](CCN3c3ncccn3)O2)cs1	-28.4
CNC(=O)c1cc2c(nc1NCC(C)C)CCN(c1ccncn1)CC2	94.4
Cc1cc(-c2cnn(CCNC(=O)c3snnc3C)c2C2CC2)on1	90.2
CC(C)CN1C[C@H]2CCN(C(=O)NC3CCCC3)CC[C@H]2S1(=O)=O	6.92
O=C(C1CC1)N1CCN(C(=O)C2CC(=O)N(c3ccccc3Br)C2)CC1 (stereo not given)	-26.4
CC1=N[C@@]2(CC[C@@H]3CN(S(C)(=O)=O)C[C@@H]32)C(=O)N1CC(C)C	75.9
CN(C)c1ccc(CNc2cncc(-n3cccn3)n2)cc1	27.6
CCc1cccc(NS(=O)(=O)c2cc(C)c(C(=O)O)s2)c1	56.8
CN(C)C(=O)CO[C@H]1CN(Cc2ccsc2)[C@@H]2COC[C@H]12	-4.76
O=C1CC[C@H]2[C@H](CCN2c2ccccn2)N1CC1CCOCC1	-8.5
COc1ccc(CN2CC[C@H]3CO[C@H](CNC(=O)N(C)C)[C@H]3C2)cc1	-14.2
O=C(Nc1cccnc1)[C@@H]1COC[C@H]2CN(C3CCCC3)C[C@H]21	-9.56
CC(C)OCc1ncn2c1CN(Cc1cccs1)CCC2	-19.5
CC(C)c1nc(CN(C)C2CCN(CCNS(C)(=O)=O)C2)no1 (stereo not given)	93.5
CCN1CCC(N[C@@H]2CC[C@@H]2NC(=O)Cc2csc(C)n2)CC1	64.6
Cc1noc(C)c1CN1CC[C@@H]2O[C@@H](COCC3CC3)CC[C@@H]21	-31.2
CCc1cnc(N2CC[C@H]3[C@@H]2CCC(=O)N3c2ccccc2)nc1	-13.3
COc1ccc(-c2cc(C[C@@H]3C[C@H](N(C)C)C3(C)C)no2)cc1	53.8

Compound	Percent Effect [%]
CC(=O)N1CC[C@H]2OCC[C@@]2(C(=O)NCCc2ccccn2)C1	-18.1
CC(=O)N1CCCC1c1ccc(-c2c(C)noc2C)cn1 (stereo not given)	-29.1
CS(=O)(=O)N1C[C@@H]2CC[C@H](C1)N(CCC(=O)NCc1ccco1)C2	-13.4
CN(C)C(=O)N1CC[C@]2(O)CCN(C(=O)c3ccc(C#N)nc3)C[C@@H]2C1	-13.4
CC(C)N(CCC#N)C(=O)c1cnc(-c2ccc3c(c2)OCO3)s1	46.5
CCN1C[C@H]2CCN(C(=O)C3CCCO3)CC[C@H]2S1(=O)=O (stereo not given in full)	-20.2
CC(=O)NCCNC(=O)c1sc(-c2ccc(C)cc2C)nc1C	-6.1
CN(Cc1ccc(N2CCCCC2)cc1)Cc1noc(C(C)(C)C)n1	85.2
O=C(N1CCOCC1)[C@@]12CCO[C@@H]1CCN(CCN1CCCCC1)C2	-23.6
COc1ccccc1N1CCC(CNS(=O)(=O)c2cccc(C#N)c2)C1 (stereo not given)	50.9
Fc1cnc(N2CCO[C@H]3CN(CC4CCCCC4)C[C@H]32)nc1	-51
Cc1nc(N2CCCC2)ncc1C(=O)Nc1ccc(Br)cc1	-0.502
Cc1noc(C)c1CN1C[C@@H]2CCCO[C@@H]2[C@H](Nc2ccccn2)C1	-22.7
O=C(CSc1nccc(-c2ccc3c(c2)OCO3)n1)N1CCOCC1	26.7
O=C(c1ccc(O)cc1)N1C[C@@H]2OCCN(c3ncccn3)[C@@H]2C1	-11.4
CC(O)CN1CCC(CNCc2c[nH]nc2C(C)(C)C)CC1 (stereo not given)	110
CN(C)C(=O)c1nc(-c2ccc(S(C)(=O)=O)cc2)c2cnccn12	9.33
COCCN1C[C@H]2CC[C@@H]1CN(Cc1nc3ccccc3n1C)C2	-34.6
Nc1nccnc1CC1CCCN(Cc2ccnc3ccccc23)C1 (stereo not given)	126
O=C(COCC1CC[C@H]2[C@H](CCN2c2ncccn2)O1)N1CCCC1 (stereo not given in full)	9.91
Cc1noc([C@@]23CCO[C@@H]2CCN(Cc2scnc2C)C3)n1	-8.64
Cc1noc(C)c1CN1C[C@@H]2COC[C@@H](C(=O)N3CCCCO3)[C@@H]2C1	6.29

Compound	Percent Effect [%]
CN(C)c1ccc(C(=O)N2CCN(C(=O)N3CCCCC3)CC2)nn1	65.3
CC(C)(C)c1ncc(CNc2ccccc2SCCC(N)=O)s1	4.25
O=C([C@H]1CC[C@@H]2[C@@H](CCN2c2ncccn2)O1)N1CCCCO1	4.55
CNC(=O)c1cc2c(nc1NCC1CC1)CCN(c1ncccn1)CC2	9.04
CC(=O)N1CCC(NC(=O)c2cc(S(N)(=O)=O)ccc2C)CC1	-0.331
CC(=O)N1CCCN(C(=O)NCc2ccc(-c3ccn[nH]3)cc2)CC1	-4.03
COC[C@@]12CCO[C@@H]1CCN(C(=O)COc1ccccc1OC)C2	-28.6
O=C(C1CCC1)N1CCO[C@H]2[C@H](OCCCn3cccn3)CC[C@@H]21	-40.4
COCCNC(=O)[C@@H]1CN(c2ncccn2)C[C@H]2OCC[C@H]21	-43.5
CN(C)C(=O)CN1C[C@@H]2CC[C@H](C1)N(Cc1ccccc1OCCO)C2	-4.8
CN(C)C(=O)N1C[C@@H]2CC[C@H](C1)N(C(=O)CCCn1cncn1)C2	-5.92
Cn1ncc(C(=O)OCC2CCN(c3ccccc3)C2)c1C(F)F (stereo not given)	11.4
CC(C)c1cc(NC(=O)CN2CCC(N3CCNC3=O)CC2)on1	0.26
CCC(=O)N1CCCCC[C@@H]2[C@@H]1[C@H](c1cccc(F)c1)CN2C	-27
Cc1nc(CN2C(=O)CC[C@@H]3[C@H]2CCN3C(=O)C2CCOCC2)cs1	-22.6
CC(C)CN1C(=O)CO[C@@H]2CN(C(=O)NC(C)C)C[C@H]21	-42.5
CNC(=O)[C@H]1C[C@@H]2CCN(CCc3ccccc3)C[C@@H]2O1	-653
CN(C)c1ccc(C(=O)N2CCN(CC(C)(C)O)CC2)nn1	-26.8
O=C(Nc1ccccn1)C1CC(=O)N(Cc2ccccn2)C1 (stereo not given)	-26.6
Cn1cncc1-c1nnc([C@H]2CCN(Cc3cccnc3)C2)o1	-26
O=c1c(NCCCO)c(N2CCN(c3ccccc3)CC2)c1=O	4.71
Cn1cncc1-c1nnc([C@H]2CCN(Cc3ncc[nH]3)C2)o1	61
